GalR3 antagonist: antagonists of human GalR3; O60755; HEK293 GalR3-CNG cAMP membrane potential fluorescence; galR3 body fused to GalR1 C-terminus; inhibition, % at 3 µM; hit rate 0.44% among 360,000;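 active means inhibition above the screen-wide average plus 3 SD, cut at about 13% in these data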;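 further: forskolin and galanin both at EC90 stimulate the cells; cAMP rise reported by CNG channel membrane potential dye signal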
SRC3 inh: inhibitors of human steroid receptor coactivator 3 (SRC3); hit rate 0.17% among 360,000; inhibition, % at 3.6 µM; HEK293 GAL4-SRC3 luciferase reporter, luminescence;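 active means inhibition above a per-campaign cutoff, the mean of all compounds plus 3 SD, cut at about 60% in these data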;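 further: higher means less SRC3-driven luciferase light from the GAL4 reporter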
SRC1 inh: inhibits human SRC1 coactivator; hit rate 0.12% among 360,000; inhibition, % at 3.6 µM; Q15788; HEK293 GAL4-SRC1 luciferase reporter, luminescence;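 active means inhibition above the campaign mean plus 3 SD, with each screening campaign given its own cutoff, cut at about 60% in these data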
Target sequence (Q15788 whole entry, looked up, the tested form may be a part): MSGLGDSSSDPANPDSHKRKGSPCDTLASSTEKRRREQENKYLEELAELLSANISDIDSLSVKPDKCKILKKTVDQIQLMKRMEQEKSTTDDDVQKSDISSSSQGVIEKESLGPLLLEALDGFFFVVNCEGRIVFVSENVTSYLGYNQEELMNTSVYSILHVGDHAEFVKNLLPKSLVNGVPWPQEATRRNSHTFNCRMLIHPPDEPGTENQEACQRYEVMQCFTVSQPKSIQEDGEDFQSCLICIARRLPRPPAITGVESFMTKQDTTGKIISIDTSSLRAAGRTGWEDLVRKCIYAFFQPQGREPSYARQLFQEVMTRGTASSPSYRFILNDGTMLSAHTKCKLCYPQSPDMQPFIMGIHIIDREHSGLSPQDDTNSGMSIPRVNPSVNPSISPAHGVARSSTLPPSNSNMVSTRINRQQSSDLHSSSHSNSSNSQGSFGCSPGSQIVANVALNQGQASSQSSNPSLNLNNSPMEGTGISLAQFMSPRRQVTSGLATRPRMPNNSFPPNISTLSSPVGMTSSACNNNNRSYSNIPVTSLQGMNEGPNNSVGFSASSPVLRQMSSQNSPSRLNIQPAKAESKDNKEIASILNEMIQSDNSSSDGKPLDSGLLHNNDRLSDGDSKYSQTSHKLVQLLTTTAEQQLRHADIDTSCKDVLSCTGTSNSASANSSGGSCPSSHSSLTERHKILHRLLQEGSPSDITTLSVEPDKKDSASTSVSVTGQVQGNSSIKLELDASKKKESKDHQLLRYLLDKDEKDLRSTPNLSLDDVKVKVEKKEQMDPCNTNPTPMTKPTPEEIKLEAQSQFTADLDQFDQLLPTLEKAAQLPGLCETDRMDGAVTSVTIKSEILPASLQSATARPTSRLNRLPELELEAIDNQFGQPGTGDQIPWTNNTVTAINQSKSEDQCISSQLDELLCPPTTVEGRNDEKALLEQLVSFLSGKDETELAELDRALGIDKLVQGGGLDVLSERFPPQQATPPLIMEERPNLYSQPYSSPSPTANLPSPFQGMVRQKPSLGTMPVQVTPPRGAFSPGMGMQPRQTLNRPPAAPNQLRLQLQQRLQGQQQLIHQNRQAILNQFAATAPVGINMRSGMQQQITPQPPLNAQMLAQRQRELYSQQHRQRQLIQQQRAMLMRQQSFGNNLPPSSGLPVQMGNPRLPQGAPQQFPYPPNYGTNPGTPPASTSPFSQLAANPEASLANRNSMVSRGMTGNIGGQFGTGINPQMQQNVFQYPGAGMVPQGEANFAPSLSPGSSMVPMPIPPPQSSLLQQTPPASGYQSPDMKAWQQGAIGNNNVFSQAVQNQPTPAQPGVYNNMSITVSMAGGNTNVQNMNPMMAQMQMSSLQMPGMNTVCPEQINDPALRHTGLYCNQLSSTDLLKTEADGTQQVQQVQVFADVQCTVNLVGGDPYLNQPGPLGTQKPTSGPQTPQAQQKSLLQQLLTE
NR5A2 inv ag: inverse agonists of human LRH-1 (NR5A2); O00482; HEK293T StAR-luciferase reporter, LRH-1 transfected, 24 h; inhibition, % at 3.6 µM; hit rate 0.13% among 360,000; AID 602396;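 active means inhibition above the mean inhibition of all tested compounds plus 3 SD, cut at about 73% in these data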
SRC2 inh: inhibits human steroid receptor coactivator 2; Q15596; HEK293 GAL4-SRC2 luciferase reporter, luminescence; inhibition, % at 9 µM; hit rate 0.17% among 370,000; AID 651957;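 active means inhibition above the mean inhibition of all tested compounds plus 3 SD, set per campaign, cut at about 52% in these data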
COUP-TFII inh: blocks human COUP-TFII nuclear receptor | inhibition, % at 8.6 µM | HEK293T NGFI-A luciferase reporter, luminescence | hit rate 0.7% among 370,000;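 active means inhibition above a per-plate cutoff, mean inhibition of test wells between control levels plus 3 SD, cut at about 38% in these data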;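 further: cells cotransfected with COUP-TFII expression vector driving the NGFI-A reporter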
Gal4-VP16 ctr: inhibits VP16 reporter, flagging COUP-TFII antagonist hits. shares compounds with COUP-TFII inh. HEK293 Gal4-VP16 luciferase reporter, luminescence. inhibition, % at 8.5 µM. hit rate 25% among 2,500. AID 687007; in the data active means inhibition above about 13%
NR2F2 inh conf: confirmation of human COUP-TFII (NR2F2) inhibitors; shares compounds with COUP-TFII inh; hit rate 45% among 2,500; inhibition, % at 8.5 µM; HEK293 NGFI-A luciferase reporter, luminescence;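 active means mean inhibition over three repeats above a set limit taken from the earlier primary screen, cut at about 38% in these data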
A number is an active result. An excerpt weighted towards active compounds, which were near 1.1% of everything screened.

Screening CN1CCN(c2ccc(NC(=O)N3CCc4ccccc43)cc2)CC1 returned GalR3 antagonist inactive, SRC3 inh inactive, SRC1 inh inactive, NR5A2 inv ag inactive, SRC2 inh inactive, COUP-TFII inh 62, Gal4-VP16 ctr inactive and NR2F2 inh conf 63.
For Cc1ccc(NC(=O)c2cc(S(=O)(=O)N3CCCCC3)cs2)cc1 the results were GalR3 antagonist inactive, SRC3 inh inactive, SRC1 inh inactive, NR5A2 inv ag inactive, SRC2 inh inactive, COUP-TFII inh 48, Gal4-VP16 ctr inactive and NR2F2 inh conf inactive.
For Cc1ccc(-n2c(SCC(=O)c3ccc(O)c(O)c3)nnc2-c2ccccc2)cc1 the results were SRC2 inh inactive and COUP-TFII inh inactive.
For Cc1cc(C(F)(F)F)n(-c2nc(C(=O)O)cs2)n1 the results were GalR3 antagonist inactive, SRC3 inh inactive, SRC1 inh inactive, NR5A2 inv ag inactive, SRC2 inh inactive and COUP-TFII inh inactive.
Screening CC1(C)CC(=O)C=C(c2ccc(-c3cnc4ccccc4c3)cc2)C1=O returned GalR3 antagonist inactive, SRC3 inh inactive, SRC1 inh inactive, NR5A2 inv ag inactive, SRC2 inh inactive, COUP-TFII inh 42, Gal4-VP16 ctr inactive and NR2F2 inh conf 78.
For COCCC1CCCCN1C(=O)c1cc(COc2ccc(C)nc2)on1 (stereo unspecified) the results were GalR3 antagonist inactive, SRC3 inh inactive, SRC1 inh inactive, NR5A2 inv ag inactive, SRC2 inh inactive and COUP-TFII inh inactive.
`O=C(N/N=C/c1sc(N2CCOCC2)nc1-c1ccccc1)c1cccc(S(=O)(=O)N2CCCC2)c1` gave GalR3 antagonist inactive, SRC3 inh 76.0, SRC1 inh 65.3, NR5A2 inv ag 85.5, SRC2 inh inactive, COUP-TFII inh 37.6, Gal4-VP16 ctr inactive and NR2F2 inh conf 66.8.
`COc1ccccc1C(=O)N1CCCC(c2nc(-c3cccs3)no2)C1` (stereo unspecified) gave SRC2 inh inactive and COUP-TFII inh inactive.
For Cc1ccc(OCCN2CCN(C(=O)CCC(=O)Nc3nnc(C)s3)CC2)cc1 the results were GalR3 antagonist inactive, SRC3 inh inactive, SRC1 inh inactive, NR5A2 inv ag inactive, SRC2 inh inactive and COUP-TFII inh inactive.
For O=C(Nc1cccc(S(=O)(=O)N2CCCCC2)c1)c1ccc2c(=O)n3c(nc2c1)CCCCC3 the results were GalR3 antagonist inactive, SRC3 inh inactive, SRC1 inh inactive, NR5A2 inv ag inactive, SRC2 inh inactive, COUP-TFII inh 44.9, Gal4-VP16 ctr inactive and NR2F2 inh conf 48.8.
O=S1(=O)c2ccc(Br)cc2OC[C@@H](c2ccccc2)N1Cc1cn(Cc2ccccc2)nn1 was read as SRC2 inh inactive and COUP-TFII inh inactive.
`COc1ccc(NC(=O)c2ccc(CN3CCc4ccccc4C3)cc2)c(OC)c1` gave GalR3 antagonist inactive, SRC3 inh inactive, SRC1 inh inactive, NR5A2 inv ag inactive, SRC2 inh inactive and COUP-TFII inh inactive.
Screening COC(=O)[C@]12C[C@H](CC(=O)NCc3ccccc3)C(=O)N(Cc3cccc4ccccc34)C1=C[C@H](C1CCCC1)O[C@@H]2C returned SRC2 inh inactive and COUP-TFII inh inactive.
Screening COc1ccc(/C=C/c2nc3ccccc3c(=O)o2)cc1 returned GalR3 antagonist inactive, SRC3 inh inactive, SRC1 inh inactive, NR5A2 inv ag inactive, SRC2 inh 77, COUP-TFII inh 79, Gal4-VP16 ctr inactive and NR2F2 inh conf inactive.
For COc1ccc2cc3c(N)nn(C(=O)c4ccccc4[N+](=O)[O-])c3nc2c1 the results were GalR3 antagonist inactive, SRC3 inh inactive, SRC1 inh inactive, NR5A2 inv ag inactive, SRC2 inh inactive, COUP-TFII inh 43, Gal4-VP16 ctr 15 and NR2F2 inh conf inactive.
For O=C1[C@@H](CCc2ccccc2)[C@@H]2c3cc4ccccc4cc3C=NN2[C@@H]2c3cc4ccccc4cc3C=NN12 the results were SRC2 inh inactive and COUP-TFII inh inactive.
`COc1cc2c(cc1OC)/C(=C/C(=O)c1cccc([N+](=O)[O-])c1)NCC2` gave GalR3 antagonist inactive, SRC3 inh inactive, SRC1 inh inactive, NR5A2 inv ag inactive, SRC2 inh inactive and COUP-TFII inh inactive.
`COc1ccc(C[C@@H]2OC3(C=CC(=O)C=C3)O[C@H]2Cc2ccc(OC)cc2)cc1` gave SRC3 inh inactive, SRC1 inh inactive and NR5A2 inv ag inactive.
For O=C(Nc1cc(Sc2ccccn2)cc([N+](=O)[O-])c1)c1cccc(F)c1 the results were GalR3 antagonist inactive, SRC3 inh inactive, SRC1 inh inactive, NR5A2 inv ag inactive, SRC2 inh inactive, COUP-TFII inh 42.0, Gal4-VP16 ctr inactive and NR2F2 inh conf inactive.
For Cc1nn(C)c(C)c1/C=N/NC(=O)C(C)(C)Oc1ccc(Cl)cc1 the results were SRC3 inh inactive, SRC1 inh inactive and NR5A2 inv ag inactive.
`Nc1ccc(Br)cc1C(=O)O` gave GalR3 antagonist inactive, SRC3 inh inactive, SRC1 inh inactive, NR5A2 inv ag inactive, SRC2 inh inactive, COUP-TFII inh 45.2, Gal4-VP16 ctr 54.0 and NR2F2 inh conf inactive.
`Cc1ccc(-c2csc(NC(=O)c3ccc(S(=O)(=O)N4CCc5ccccc54)cc3)n2)cc1` gave GalR3 antagonist inactive, SRC3 inh inactive, SRC1 inh inactive, NR5A2 inv ag inactive, SRC2 inh inactive and COUP-TFII inh inactive.
Screening O=C(Nc1nc(-c2ccccc2)cs1)c1ccc(S(=O)(=O)N2CCc3ccccc32)cc1 returned GalR3 antagonist inactive, SRC3 inh inactive, SRC1 inh inactive, NR5A2 inv ag inactive, SRC2 inh inactive, COUP-TFII inh 50.7, Gal4-VP16 ctr inactive and NR2F2 inh conf inactive.
COc1cc(NS(=O)(=O)c2ccc(C)cc2C)cc(OC)c1OC was read as GalR3 antagonist inactive, SRC3 inh inactive, SRC1 inh inactive, NR5A2 inv ag inactive, SRC2 inh inactive, COUP-TFII inh 45, Gal4-VP16 ctr inactive and NR2F2 inh conf 40.
Screening S=C(Nc1cc(Cl)cc(Cl)c1)NC(c1ccccc1)c1ccccc1 returned COUP-TFII inh 57, Gal4-VP16 ctr inactive and NR2F2 inh conf inactive.
Screening C=CCN1c2ccccc2Sc2cnccc21 returned GalR3 antagonist inactive, SRC3 inh inactive, SRC1 inh inactive, NR5A2 inv ag inactive, SRC2 inh inactive and COUP-TFII inh inactive.
`O=c1c2cc3cccnc3nc2ncn1CCc1c[nH]c2ccccc12` gave SRC2 inh inactive, COUP-TFII inh 43.8, Gal4-VP16 ctr inactive and NR2F2 inh conf inactive.
